Assay outcomes: PubChem, several laboratories
Most compounds without a hit are left out; they make up all but 1.5% or so of the library.
TMEM16A act: TMEM16A chloride channel activators or potentiators, primary screen, cell-based, HTS. Anoctamin-1 (Mus musculus), Q8BHY3. HEK293 TMEM16A/YFP-H148Q/I152L, iodide quench fluorescence; hits give low values. B-score at 10 µM. 340,000 tested, 0.3% active. AID 623877, 2012;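 active means fluorescence-ratio B-score plate-corrected deviation score at least 3 library SD below zero, with starting fluorescence score within 5 deviations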;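 further: channel opened by trigger with iodide after compound preincubation; score built on the fluorescence ratio of max minus min over baseline; more negative score means more quench and so TMEM16A activation or potentiation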
TMEM16A inh: TMEM16A chloride channel inhibitors, primary screen, cell-based, HTS; HEK293 TMEM16A/YFP iodide influx fluorescence, ionomycin; normalized B-score (activity score, 25-100; higher = stronger inhibition) at 10 µM; 310,000 tested, 1.2% active; AID 588511, 2011;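 active means ratio plate-corrected score three or more library SD toward inhibition, starting fluorescence score within five deviations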;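 further: score derived from kinetic fluorescence span divided by baseline fluorescence per well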
hiPSC survival: enhancers of single-cell hiPSC survival, primary screen, ATPlite luminescence | survival enhancement, % at 20 µM | 360,000 tested, 0.044% active | 100% = ROCK inhibitor wells, 0% = DMSO | AID 602274, 2012; in the data active means survival enhancement above about 18%;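 further: cells exposed to compounds for 16 hours before the ATP read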
ABCB6 inh MLPCN: ABCB6 transporter inhibitors, primary screen, K562-ABCB6 cells, flow cytometry, MLPCN library | 360,000 tested, 0.19% active | fluorescence ratio to DMSO, % at 10 µM | K562-ABCB6 porphyrin accumulation, 1 h; hits give low values | ATP-binding cassette sub-family B member 6 (Homo sapiens), Q9NP58;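 active means fluorescence ratio to DMSO below 75%, the collection mean minus 3 SD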;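 further: signal is porphyrin accumulated inside mitochondria; 100% equals median channel fluorescence of DMSO control wells; lower ratio means ABCB6 inhibition with less porphyrin fluorescence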
DAGLB inh: DAGLB lipase inhibitors, primary screen, biochemical, fluorescence, HTS | Diacylglycerol lipase-beta (Homo sapiens), Q8NCG7 | HEK293T DAGLB membrane lysate, EnzChek fluorogenic substrate | inhibition, % at 5.17 µM | 340,000 tested, 0.059% active | AID 504411, 2011; in the data active means inhibition above about 34%;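 further: 0% = enzyme with vehicle and 100% = wells lacking enzyme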
DAGLB confirm: DAGLB lipase inhibitors, retest, confirmation, biochemical, fluorescence, HEK293T membranes; shares compounds with DAGLB inh; HEK293T DAGLB membrane lysate, EnzChek fluorogenic substrate; inhibition, % at 5.17 µM; 190 tested, 73% active;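 active means mean inhibition over triplicate wells above a set limit taken from the primary lipase screen, cut at about 34% in these data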;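 further: 0% = DAGLB with DMSO and 100% = wells lacking DAGLB enzyme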
* marks the source's active call; other numbers are inactive results; i = inactive; x = no result given.

SMILES	TMEM16A act	TMEM16A inh	hiPSC survival	ABCB6 inh MLPCN	DAGLB inh	DAGLB confirm
CCOc1ccc(N(CC(=O)N/N=C/c2ccccn2)S(=O)(=O)c2ccc(Cl)cc2)cc1	i	i	0	91	1	x
N#C/C(N=Nc1ccccc1O)=N\Nc1ccccc1O	i	100*	-3	104	41*	83*
Cc1ccc(NC(=O)Nc2cccnc2)cc1NC(=O)Nc1cccnc1	i	i	1	100	37*	32
Cc1cccc(-c2ocnc2C(=O)Nc2ncc(C)s2)c1	x	x	0	89	-22	x
COc1ccc(NC(=S)NNc2ccc(S(=O)(=O)Nc3ccccc3C(=O)O)cc2[N+](=O)[O-])cc1	i	i	2	102	43*	48*
Cc1ccc(NC(=O)CCc2nnc3ccc(N4CCC(C)CC4)nn23)nc1	i	i	0	101	4	x
O=C(/C=C/c1cccc(Cl)c1)Nc1ncccn1	i	i	-1	100	-3	x
COc1cccc(CNc2nc3cc(-c4ccc(F)cc4)sc3c(=O)n2C)c1	x	x	4	98	x	x
O=[N+]([O-])c1cncn1CCN1CCOCC1	i	x	5	97	-2	x
COc1ccc(NC(=O)c2ccc(S(=O)(=O)N3CCCCCC3)cc2)c(OC)c1	i	i	0	99	-3	x
CCc1ccc(S(=O)(=O)/N=C2\C=C(Nc3ccc(O)cc3)C(=O)c3ccccc32)cc1	i	i	0	100	40*	51*
Nc1ccc2ccccc2c1N=Nc1ccccc1	i	x	-3	100	36*	43*
Cc1ccc(NC(=O)c2nc[nH]c2C(=O)N(C)Cc2ccccc2)cc1	i	x	-1	85	1	x
O=S(=O)(O)c1cccc(N=Nc2c(O)ccc3ccccc23)c1	i	i	0	96	37*	37*
Cc1ccc(Nc2nnc(SCc3nc4ccccc4c(=O)[nH]3)s2)cc1	i	i	0	99	60*	50*
O=C(N/N=C/c1ccc(O)c(O)c1O)/C(=C/c1ccc([N+](=O)[O-])cc1)NC(=O)c1ccccc1	i	i	3	97	35*	19
N#CC(C#N)=NNc1ccc([N+](=O)[O-])cc1	i	100*	-1	98	39*	58*
O=[N+]([O-])c1ccc(/C=N/Nc2ccc3ccccc3c2)o1	i	i	-3	i	48*	63*
CCN(CC)c1ccc(C(=C2C=CC(=[N+](CC)CC)C=C2)c2ccc(N(CC)CC)cc2)cc1	-6.6*	x	-1	92	53*	105*
Cc1ccc(C)c(NC(=O)/C(C#N)=C/c2cn(CC(=O)NCc3ccco3)c3ccccc23)c1	i	i	-1	98	46*	48*
O=C(Nc1ccccc1)Nc1ccc2snnc2c1	i	i	-3	93	2	x
O=C(NN1C(=O)/C(=C/c2ccc(O)c([N+](=O)[O-])c2)SC1=S)c1ccccc1Cl	i	i	2	107	45*	42*
O=C1NC(=Nc2ccccc2Cl)S/C1=C\c1cccc([N+](=O)[O-])c1O	i	25*	1	103	36*	32
COc1ccc(-c2noc(CCC(=O)N3CCN(c4cccc(OC)c4)CC3)n2)cc1	x	x	0	94	0	x
CC(=O)c1c(C)oc2ccc(NS(=O)(=O)c3ccc(O)c(C(=O)O)c3)cc12	i	i	0	101	57*	53*
SMILES	TMEM16A act	TMEM16A inh	hiPSC survival	ABCB6 inh MLPCN	DAGLB inh	DAGLB confirm
COC(=O)Cn1c(CN(C)Cc2ccccc2)nc2c1c(=O)n(C)c(=O)n2C	i	i	1	103	-1	x
Cc1nnc(SCC(=O)Nc2cc(C(F)(F)F)ccc2N2CCOCC2)o1	i	i	3	91	1	x
O=C(CSc1nc2ccccc2o1)N1CCCC1	i	i	6	101	49*	1
CC(C)(C)C(=O)NC(=S)NNC(=O)c1ccncc1	i	i	0	107	-3	x
CCc1ccc(S(=O)(=O)/N=C2\C=C(Nc3cccc(C(=O)O)c3)C(=O)c3ccccc32)cc1	i	25*	0	102	47*	30
O=[N+]([O-])c1cc([N+](=O)[O-])c2oc(-c3ccccc3)c(Br)c2c1O	i	x	0	96	37*	37*
CCOc1ccc(NC(=O)CN(C)C(=O)CCCc2c[nH]c3ccccc23)cc1OCC	i	i	1	97	1	x
CN(c1ccccc1)c1ccc(/C=C(/CCC(=O)O)c2nc3ccccc3s2)cc1[N+](=O)[O-]	i	x	0	97	35*	50*
O=C(COC(=O)c1ccc(F)cc1F)c1ccc[nH]1	i	x	1	97	0	x
O=C(CSc1nc2ccc(Cl)cc2[nH]1)NC1CCCC1	i	i	0	95	-1	x
O=C(O)CSCC(=O)N1CCCN(c2nccc(C(F)(F)F)n2)CC1	i	i	0	94	0	x
O=C(Nc1ccc(F)cc1)N1CCC(c2nc3c(nnn3Cc3cccc(Cl)c3)c(=O)[nH]2)CC1	i	i	2	103	2	x
O=C(NNC(=O)c1ccccc1C(=O)O)c1cc2ccccc2o1	i	i	1	106	-5	x
CCSc1ncc(Cl)c(C(=O)Nc2ccc(S(=O)(=O)Nc3ncccn3)cc2)n1	i	i	0	108	-1	x
Cn1nc(-c2ccccc2)nc1-c1ccccc1	i	i	2	96	-4	x
CCn1nc([N+](=O)[O-])c(C(C#N)c2nc3cc(C(F)(F)F)ccc3s2)c(Cl)c1=O (stereo unspecified)	i	i	2	170	60*	106*
CN(C)c1ccc(N=Nc2ccccc2C(=O)OCC(=O)Nc2ccccc2C(F)(F)F)cc1	i	x	-1	96	35*	59*
COc1ccc(C=NNc2ccc(S(=O)(=O)Nc3ccccc3C(=O)O)cc2[N+](=O)[O-])c(OC)c1	i	x	1	94	43*	43*
